# Hit rate of the full screen: of about 340,000 compounds, about 4,500 (1.3%) were called active. Another 5% or so got no clear call; they are omitted. The sample holds actives, similar compounds and a random draw of the others, so the mix is not that of the screen. Unmarked numbers belong to inactive results. Calls come from the whole dose curve; as a rule, active = well fitted inhibition curve with a large enough effect; inconclusive = small, poorly fitted or top-dose-only effect, or another doubt; inactive = no such curve, though single readings can be large or run the other way.
# Biological target: DNA polymerase beta (Homo sapiens) (UniProt P06746)
# Assay: qHTS Assay for Inhibitors of DNA Polymerase Beta
# Conditions: Pol beta primer extension/strand displacement, fluorescence kinetic; series mostly up to 114 µM; activity change, negative = inhibition: at the top concentration
# Description: The base excision repair system in human cells is a target for therapeutic modulation of the response to irradiation treatment and DNA-damaging drugs. A key enzyme in this system is the bi-functional DNA polymerase known as DNA polymerase Beta (Pol Beta). The following is a homogeneous kinetic assay to study the primer extension and strand-displacement reaction catalyzed by pol beta.
# A stepwise description of the 1536-well assay is shown in next Table. Three microliters of reagents (buffer in column 3 and 4 as negative control and 10 nM Pol beta in columns 1, 2, and 5-48) was dispensed into 1,536-well black solid-bottomed plate. Compounds (23 nL) were transferred via Kalypsys pin tool equipped with 1536-pin array (10 nL slotted pins, V&P Scientific, San Diego, CA). The plates were incubated for 15 min at room temperature, and 1 uL substrate (50 nM final concentration) were added to start the reaction and immediately read at 0 min read on Viewlux reader. The plate were further incubated for 10 min at room temperature, and then read on Viewlux again. Throughout the screen, reagent bottle and all liquid lines were chilled and made light-tight to minimize reagent degradation. All screening operations were performed on a fully integrated robotic system (Kalypsys, San Diego, CA) containing one RX-130 and two RX-90 anthropomorphic robotic arms (Staubli, Duncan, SC). Library plates were screened starting from the lowest and proceeding to the highest concentration, and a double-dipping step of the highest concentration was required to access higher concentrations of compounds. Vehicle-only plates, with DMSO being pin-transferred to the entire column 5-48 compound area, were inserted uniformly at the beginning and the end of each library in order to monitor for and record any shifts in the background, which can be affected by reagent dispensers or loss in enzyme activity overtime. Screening data were corrected, normalized, and concentration-effect relationships were derived by using publicly-available curve fitting algorithms developed in-house (http://ncgc.nih.gov/pub/openhts). A four parameter Hill equation was fitted to the concentration-response data by minimizing the residual error between the modeled and observed responses.
# % is set by controls: 0 for no effect and ±100 for the full control effect; potency is the fitted concentration of half-maximal effect.
Compound,"activity change, negative = inhibition [%]",Potency
CCOC(=O)Cc1csc(NC(=O)COc2ccc3c(C)cc(=O)oc3c2)n1,,44.7 µM (active)
CCc1ccccc1NC(=O)CSc1nnc(-c2ccccc2)c(-c2ccccc2)n1,3.25,
Cn1ccc(=Nc2ccc(NC(=O)c3ccc(N=c4ccn(C)c5ccc([N+](=O)[O-])cc45)cc3)cc2)cc1,,0.355 µM (active)
CC(C)c1ccc(OCC(=O)N(Cc2ccc(N(C)C)cc2)C2CCS(=O)(=O)C2)cc1 (stereo not given),-25,
O=C(CSc1ncc(-c2ccccc2)[nH]1)Nc1ccc(F)cc1F,1.98,
Cc1cccc(C(C)C)c1NC(=O)C(NS(=O)(=O)c1cccc2nsnc12)c1ccccc1 (stereo not given),4.29,
CSC1=N/C(=C\C=C\c2cccs2)C(=O)S1,,20 µM (active)
O=c1c2ccccc2c(-c2ccc(Br)cc2)nn1Cc1ccccc1,1.64,
CC1CCN(S(=O)(=O)c2ccc(NC(=O)C3CC(=O)N(c4ccccc4)C3)cc2)CC1 (stereo not given),-23.6,
CCOc1ccc(N(CC)S(=O)(=O)N2CCCC(C(=O)Nc3ccc(C(C)=O)cc3)C2)cc1 (stereo not given),4.94,
Cc1cccc(N2CCN(S(=O)(=O)c3ccc4[nH]c(=O)c(=O)[nH]c4c3)CC2C)c1 (stereo not given),,25.1 µM (active)
COc1c(O)cc2oc(-c3ccc(O)c(O)c3)cc(=O)c2c1O,,6.31 µM (active)
Cc1ccc(Cc2nc3ccccc3nc2SCC(=O)Nc2cccc(C(F)(F)F)c2)cc1,-1.48,
CCOC(=O)Cc1csc(SCc2cc(=O)oc3cc(O)ccc23)n1,31.2,
O=C1N/C(=C/c2cccn2-c2ccccc2)C(=O)N1c1cccc(Cl)c1,16.2,
Nc1nnnn1CC(=O)N/N=C/c1ccc(-c2cccc(Cl)c2)o1,-21.2,
COc1ccccc1C(=O)N/C(=C/c1ccco1)C(=O)Nc1ccc(C(=O)O)cc1,,50.1 µM (active)
COc1cccc(CNC(=O)CCc2nc(-c3ccc(C)cc3)no2)c1,0.0036,
CCOc1ccccc1NC(=O)Cc1cccs1,,10 µM (active)
COc1ccc(OCC(=O)NNC(=O)c2ccc(-c3ccccc3)cc2)cc1,,44.7 µM (active)
CC(C)CNC(=O)COC(=O)/C=C/c1ccco1,,28.2 µM (active)
Cc1ccc(OCC(=O)OCc2cc(=O)n3nc(C4CC4)sc3n2)cc1,-1.49,
CC(=O)c1ccc(NC(=O)CSc2nc(-c3ccccc3F)nc3c2c(=O)n(C)c(=O)n3C)cc1,15.7,
CCOc1cc(C2C(C(=O)OC)=C(C)NC3=C2C(=O)c2ccccc23)ccc1O (stereo not given),-20.1,

Compound,"activity change, negative = inhibition [%]",Potency
CCOc1ccc(NC(=O)CSc2c3c(nc4ccccc24)CCCC3)cc1,-1.51,
Cn1c(SCC(=O)N/N=C/c2ccc(O)c(O)c2)nc2ccccc21,-12.5,
CCOC(=O)c1c(C)[nH]c(CCC(=O)Nc2ccc(OC)c(OC)c2)c1C,4.37,
CCOc1ccccc1NC(=O)CN1CCCN(Cc2cccc(Cl)c2)S1(=O)=O,1.06,
Cc1cccc(NC(=O)CSc2nnc(-c3ccco3)o2)c1,2.85,
Cc1ccc(NC(=O)c2ccc3[nH]c(C)cc(=O)c3c2)c(C)c1,-25,
O=C(Nc1ccc2nc(SCC(=O)N3CCCc4ccccc43)sc2c1)c1ccc(Cl)cc1,-10.6,
O=C(CSCc1cnn(-c2ccccc2)c1-n1cccc1)NCc1ccc(Cl)cc1,-18.2,
CC(=O)Nc1ccc(Nc2c3ccccc3nc3ccccc23)cc1,,17.8 µM (active)
O=C1CSC(=S)N1c1ccc(O)cc1,10.1,
COc1ccc(NC(=O)CCCN2C(=O)CCn3nc(-c4cn(C)c5ccccc45)cc32)cc1OC,4.33,
CC(C)c1nc2oc3c(N4CCN(C)CC4)ncnc3c2c2c1CCC2,,12.6 µM (active)
Cc1coc2c(O)cc3c(c12)OC1(N2CCCCC2)C(=O)NCCCC31 (stereo not given),,50.1 µM (active)
COc1ccc(N2CCN(c3nc(-c4ccccc4F)nc4ccccc34)CC2)cc1,-10.7,
Cc1ccc2nc(/C(C#N)=C/c3ccccc3F)[nH]c2c1,0.138,
Cc1ccccc1N1CC(C(=O)Nc2nnc(SCCC3OCCO3)s2)CC1=O (stereo not given),,14.1 µM (active)
c1ccc(-c2ccc(OCCN3CCOCC3)cc2)cc1,10.7,
CCCN1C(=O)C(O)(CC(=O)c2ccc(CC)cc2)c2cc(Br)ccc21 (stereo not given),-2.24,
CNc1nnc(-c2ccco2)s1,-0.0763,
Cc1nnc(C)n1-c1ccc(C(=O)Nc2cccc(Br)c2)cc1,1.29,
O=C(Nc1ccc(OC(F)(F)F)cc1)C1CCCN(S(=O)(=O)c2ccc(Br)s2)C1 (stereo not given),-6.29,
CCOc1cc(-c2nnc(SCC(=O)NC3CCCCC3)nc2-c2ccc(OC)c(OCC)c2)ccc1OC,2.16,
Cc1ccc(OCC(=O)Nc2ccc(-c3nnc(-c4ccco4)o3)cc2)cc1,,14.1 µM (active)
O=C(C1CCC(Cn2c(=O)c3sccc3n(Cc3ccccc3F)c2=O)CC1)N1CCCCC1 (stereo not given),-0.425,

Compound,"activity change, negative = inhibition [%]",Potency
C=CCOc1ccc(/C=C2\SC(=S)N(CCC(=O)O)C2=O)cc1,9.93,
COc1cccc(OCc2nnc3n2N=C(c2ccccc2)C(CC(=O)O)S3)c1 (stereo not given),1.71,
CCc1ccccc1NS(=O)(=O)c1ccc2nc(-c3ccccc3)[nH]c2c1,-33,
Cc1nn2c(=O)cc(COC(=O)c3ccccc3NC(=O)COc3ccccc3C)nc2s1,32.7,
CCC(C)NC(=O)C1c2ccccc2Oc2ccccc21 (stereo not given),-7.44,
CCCn1c2ccccc2c2cnn(CC(=O)N(CC)c3cc(C)ccc3C)c(=O)c21,1.29,
Cc1ccccc1-c1nnc(SCC(=O)NCc2ccc3c(c2)OCO3)n1C,25,
COc1ccc(N(Cc2cc3ccc(C)cc3[nH]c2=O)S(=O)(=O)c2ccccc2)cc1,6.72,
COc1cccc(NC(=O)CSC2=Nc3ccccc3C3=NC(CC(=O)NC4CCCCC4)C(=O)N23)c1 (stereo not given),28.4,
Cc1cccc(-c2nnc(SCC(=O)N3CCCc4ccccc43)o2)c1,19.1,
COc1cccc(NC(=O)N(Cc2cn(C)c3ccccc23)C2CCCCCC2)c1,-7.08,
CCOC(=O)c1ccc(S(=O)(=O)N(CCO)Cc2cc3cc(OC)c(OC)cc3[nH]c2=O)cc1,0.18,
COc1ccc(-c2nc3c(c(SCC(=O)Nc4ccc(C(=O)O)cc4)n2)Cc2ccccc2O3)cc1,,2.24 µM (active)
COc1cc(OC)cc(C(=O)OCC(=O)Nc2ccc(F)cc2F)c1,-0.999,
CCCCCOc1ccc(/C=C/C(=O)NCCc2nc3ccccc3[nH]2)cc1OC,,15.8 µM (active)
CCOc1ccc(-n2c(C)nc3c(cnn3-c3ccc(C)cc3)c2=O)cc1,3.24,
Cc1ccsc1-c1cc(C(=O)O)c2c(ccc3ccccc32)n1,13.8,
O=C1/C(=C\c2ccccc2Cl)SC(=S)N1CCC(=O)N1CCCc2ccccc21,5.83,
COc1ccc(CCNC(=O)C(=O)NCC(c2ccco2)S(=O)(=O)c2cccs2)cc1OC (stereo not given),-9.89,
O=C(COc1ccc(Cl)cc1)Nc1ccccc1CO,11.2,
O=C(Nc1ccc2nc(SCCOc3ccccc3)sc2c1)c1ccco1,6.94,
Cn1cc(S(=O)(=O)N2CCCCCC2)cc1C(=O)N1CCN(c2ccc(F)cc2)CC1,3.17,
Cc1cccc(C2=N/C(=C/c3cccs3)C(=O)O2)c1,-0.905,
CCc1nnc(SCC(=O)Nc2cc(OC)ccc2OC)nc1CC,23.5,

Compound,"activity change, negative = inhibition [%]",Potency
CC(=O)c1cccc(Nc2ccc3cc(S(=O)(=O)N4CCC(C)CC4)ccc3n2)c1,-0.0137,
COC(=O)c1ccc2c(c1)N(CC(=O)Nc1ccc(C)c(C)c1)C(=O)c1ccccc1S2,-5.63,
CCc1nn(CC(=O)N2CCN(CC)CC2)c(=O)c2cccn12,1.16,
Cc1ccc(NC(=O)C(=O)NCc2ccco2)c(C)c1,28.8,
Cc1ccccc1CNC(=O)c1cccc(NC(=O)c2nsc3ccccc23)c1,5.88,
CCSC1=C(C#N)C(=O)n2c1cc1c2CCCC1,,39.8 µM (active)
CC1CCCN(c2csc3ccc(F)cc3c2=O)C1 (stereo not given),13.1,
CCOc1ccc2nc(N3CCCC(C(=O)Nc4cc(C)ccc4C)C3)sc2c1 (stereo not given),1.66,
CCc1nc2c(cnn2-c2ccc(C)cc2)c(=O)n1-c1ccc(C)cc1,-17.5,
Clc1cccc(-n2ncc3c(NCCc4ccccc4)ncnc32)c1,-25.3,
COc1ccc(Nc2ncc3c(n2)CCN(C(=O)OC(C)(C)C)C3)cc1,2.37,
CC(C)(C)OC(=O)NNc1c2ccccc2nc2ccccc12,23.7,
Cc1cc(=O)oc2ccc(OCC(=O)O)cc12,-0.812,
CS(=O)(=O)N(CC(=O)NCc1ccco1)c1ccc2c(c1)OCO2,,50.1 µM (active)
COc1ccc(C2CC(c3ccccc3)=NN2C(=O)COC(=O)COc2ccccc2)cc1 (stereo not given),-1.43,
O=C(CSc1nccn1C1CCCC1)Nc1cc(C(F)(F)F)ccc1Cl,6.31,
CCOC(=O)c1ccc(-c2ccc(/C=C(\C#N)C(=O)Nc3ccc(OCC)cc3)o2)cc1,78.1,
COc1ccc(/C=C2\SC(=S)N(CC(=O)NNC(=O)c3ccncc3)C2=O)cc1,29.9,
CCC(=O)Nc1cccc(-c2nc3cc(C)ccc3o2)c1,-23.2,
COc1ccc2[nH]c(C(=O)N/N=C/c3cc(OC)c(OC)c(OC)c3)cc2c1,,8.91 µM (active)
CCc1ccc(NC(=O)Cn2nnc(C(=O)NCc3ccc4c(c3)OCO4)c2N)cc1,21.7,
N#Cc1ccsc1NC(=O)CN1CCCCC1,15.9,
O=[N+]([O-])c1ccc(N2CCSCC2)cc1O,0.685,
